# High-throughput results deposited in PubChem BioAssay by Broad Institute.
# NOMO-1 viab = NOMO-1 AML cell viability reduction, primary screen, STK33 inhibitor project, CellTiter-Glo luminescence; inhibition, % (no concentration beside the values); NOMO-1 AML viability, 72 h; AID 2330, 2010; actives 7.5% (n = 37,000); in the data active = inhibition above about 80%; inconclusive = no clear call, values can overlap the other calls
# Shh pathway inh = Hedgehog pathway signaling inhibitors, primary screen, luminescence, Shh-LIGHT2 cells, Gli-luciferase | Shh-LIGHT2 Gli-luciferase reporter, 30 h | inhibition, % (test concentration not listed) | actives 2.1% (n = 22,000);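 active = mean inhibition across valid replicates above about 65%, limit read from the data; inconclusive = mean under the limit, yet half or more replicates past it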;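 also: pathway switched on by Shh-conditioned medium diluted 1 in 25 in low serum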
# MITF inh = inhibitors of MITF, primary screen, MITF inhibitor project, cell-based, luminescence; inhibition, % (concentration not given with the values); TRPM1 promoter luciferase, 24 h; AID 2240, 2010; actives 0.28% (n = 37,000); in the data active = inhibition above about 85%; inconclusive = no clear call, values can overlap the other calls; inactive = below about 68%;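 also: human melanocyte line stably carrying TRPM1 promoter luciferase reporter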
# An asterisk follows results filed as active; ? = inconclusive; / = not tested or not shown. Most compounds without a hit are left out; they make up all but 8.1% or so of the library.
SMILES,NOMO-1 viab,Shh pathway inh,MITF inh
Cc1ccc(S(=O)(=O)N(C)C[C@@H]2Oc3c(NS(=O)(=O)c4c(C)noc4C)cccc3C(=O)N([C@@H](C)CO)C[C@@H]2C)cc1,-6.0,89.3*,-0.9
O=C(NCc1ccco1)c1ccc2c(c1)C(=O)N(CC1CCCO1)C2=O (centres undefined),14.5,/,-7.9
Cc1ccc(NC(=O)CSc2nnnn2-c2ccc(F)cc2)cc1C,-11.3,/,23.0
O=c1cc(O)c2sc3nc(-c4cccnc4)c4c(c3c2[nH]1)CCCC4,106.0*,0.3,-1.0
O=c1c(Cl)c(NCCc2ccccc2)cnn1-c1ccccc1,-6.3,57.8,-37.2
C[C@@H]1CCCCO[C@@H](CN(C)Cc2ccc(C(F)(F)F)cc2)[C@@H](C)CN([C@H](C)CO)C(=O)c2cc(NC(=O)C3CCCCC3)ccc2O1,108.2*,-35.4,18.0
CCNC(=O)c1c(NC(=O)COc2ccc(Cl)cc2Cl)sc2c1CCCC2,45.0,/,-6.0
COc1ccc(CN(C)C[C@H]2Oc3ccc(NS(=O)(=O)c4ccc(OC)cc4)cc3C(=O)N([C@@H](C)CO)C[C@H]2C)cc1,26.0,36.2,7.7
COc1ccc([N+](=O)[O-])cc1NC(=O)CN(c1cc(C)ccc1C)S(C)(=O)=O,8.4,/,-18.3
COc1ccc(NC(=O)Nc2ccc3c(c2)C(=O)N([C@H](C)CO)C[C@H](C)[C@@H](CN(C)Cc2ccc(C(F)(F)F)cc2)OCCCC[C@@H](C)O3)cc1,110.0*,32.5,15.8
CC(C)(C)c1ccc(OCc2nnc(Sc3ccc([N+](=O)[O-])cn3)n2-c2ccccc2)cc1,108.9*,/,39.2
C[C@@H]1CN([C@H](C)CO)C(=O)Cc2cc(NC(=O)NC3CCCCC3)ccc2O[C@@H]1CN(C)Cc1ccc(Oc2ccccc2)cc1,110.9*,/,28.4
O=S(=O)(Cc1ccc(Cl)cc1)CC(O)COc1ccc(F)cc1 (centres undefined),26.0,-35.3,11.9
COc1ccc(CN(C)C[C@H]2Oc3c(NC(=O)Nc4ccc(F)cc4)cccc3C(=O)N([C@@H](C)CO)C[C@H]2C)cc1,29.4,-8.0,-21.5
COc1ccccc1NC(=O)CSc1ncnc2sc(-c3ccccc3)cc12,43.0,/,?
CC(C)NC(=O)Nc1cccc2c1O[C@H](CN(C)Cc1ccc(C(F)(F)F)cc1)[C@@H](C)CN([C@@H](C)CO)C2=O,47.6,16.5,9.0
O=C(NCc1ccco1)c1cccc(S(=O)(=O)N2CCCCCC2)c1,-3.3,/,-7.2
C[C@H]1CN([C@@H](C)CO)C(=O)c2cc(NC(=O)Nc3ccc(C(F)(F)F)cc3)ccc2O[C@@H]1CN(C)C(=O)Nc1ccc(F)cc1,13.9,-8.8,8.5
C[C@H](CO)N1C[C@H](C)[C@H](CN(C)S(=O)(=O)c2ccc(Cl)cc2)Oc2c(NC(=O)C3CCCCC3)cccc2C1=O,5.1,102.8*,9.0
C[C@@H]1CN([C@H](C)CO)C(=O)c2cc(NC(=O)c3ccncc3)ccc2O[C@@H]1CN(C)Cc1ccc(C(=O)Nc2ccccc2N)cc1,?,/,-7.7
O=C(Nc1ccccc1)/C(=C/c1ccccc1)NC(=O)c1ccccc1,14.7,-18.9,7.0
COc1ccc(NC(=O)Nc2ccc3c(c2)CC(=O)N([C@H](C)CO)C[C@@H](C)[C@@H](CN(C)Cc2ccc(-c4ccccc4)cc2)O3)cc1,111.6*,13.0,3.9
CCCCC[C@H](O)CC(=O)CCc1ccc(O)c(OC)c1,37.5,-19.3,-12.4
COc1ccc(S(=O)(=O)Nc2cccc3c2O[C@H](CN(C)CC2CC2)[C@@H](C)CN([C@@H](C)CO)C3=O)cc1,8.5,-0.7,5.2
COc1ccc(CN(C)C[C@H]2Oc3ccc(NC(=O)Nc4cccc5ccccc45)cc3CC(=O)N([C@H](C)CO)C[C@H]2C)cc1,42.0,14.5,-4.0
O=C(CC1(O)C(=O)N(Cc2ccc(Cl)cc2)c2ccccc21)c1cc2ccccc2oc1=O (centres undefined),120.4*,/,10.6
C[C@@H]1CCCCO[C@H](CN(C)S(=O)(=O)c2ccc(F)cc2)[C@@H](C)CN([C@H](C)CO)C(=O)c2cc(NC(=O)c3ccncc3)ccc2O1,-10.6,-11.6,-3.3
O[C@@H]1[C@@H](O)C=C2CCN3Cc4cc5c(cc4[C@H]1C23)OCO5 (some centres undefined),114.3*,95.8*,62.8
C[C@H]1CN([C@@H](C)CO)C(=O)c2cc(NC(=O)Nc3ccc(C(F)(F)F)cc3)ccc2O[C@@H]1CN(C)Cc1ccc(Cl)c(Cl)c1,117.0*,/,17.8
COc1ccc(CN(C)C[C@@H]2Oc3c(NC(=O)c4cc(C)nn4C)cccc3C(=O)N([C@@H](C)CO)C[C@H]2C)cc1,1.0,-4.7,-11.7
